Hits are enriched below; roughly 27% of the tested compounds scored in any of these assays.
CYP2C19 inh: blocks human cytochrome P450 2C19. P33261. CYP2C19 Supersomes, luciferin-H EGE luminescence, 30 min. inhibition, % at 5 µM. actives 21% (n = 96,000). AID 778;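 active = CYP2C19 inhibition above a set limit at 5 µM in the primary screen, cut at about 50% in these data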;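 note: plate controls were negative control wells for no effect and 2.5 mM tranylcypromine positive control for full effect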
CYP2C19 activ: activators of human cytochrome P450 2C19; P33261; recombinant CYP2C19, luciferin-H EGE luminescence; hits give high values; 0 = fully inhibited enzyme, 1 = untreated enzyme; activation factor at 5 µM; 96,000 tested, under 10 active;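 active = activation factor of at least 2 at 5 µM in the primary screen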;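 note: 0 = wells with 2.5 mM tranylcypromine and 1 = vehicle-only wells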
Cav3 T inh: human Cav3.2 channel inhibition, primary screen; O95180; actives 4% (n = 100,000); Cav3.2-expressing cells, Fluo-4 calcium fluorescence FDSS; hits give low values; B-score at 10 µM;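 active = single-dose well whose peak fluorescence ratio is a statistical outlier from its plate by either plate-standardised score or position-corrected B-score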
CYP2C9 act: CYP2C9 (human) activation | P11712 | actives 1.4% (n = 96,000) | activation factor at 5 µM | AID 1024 | recombinant CYP2C9, luciferin-H conversion, luminescence; hits give high values; factor 1 = untreated enzyme, 0 = blocked;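 active = activation factor of 2 or more for CYP2C9 at a 5 µM dose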;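 note: 0 = sulfaphenazole-blocked wells and 1 = vehicle-only wells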
Target sequence (P11712 whole entry, looked up): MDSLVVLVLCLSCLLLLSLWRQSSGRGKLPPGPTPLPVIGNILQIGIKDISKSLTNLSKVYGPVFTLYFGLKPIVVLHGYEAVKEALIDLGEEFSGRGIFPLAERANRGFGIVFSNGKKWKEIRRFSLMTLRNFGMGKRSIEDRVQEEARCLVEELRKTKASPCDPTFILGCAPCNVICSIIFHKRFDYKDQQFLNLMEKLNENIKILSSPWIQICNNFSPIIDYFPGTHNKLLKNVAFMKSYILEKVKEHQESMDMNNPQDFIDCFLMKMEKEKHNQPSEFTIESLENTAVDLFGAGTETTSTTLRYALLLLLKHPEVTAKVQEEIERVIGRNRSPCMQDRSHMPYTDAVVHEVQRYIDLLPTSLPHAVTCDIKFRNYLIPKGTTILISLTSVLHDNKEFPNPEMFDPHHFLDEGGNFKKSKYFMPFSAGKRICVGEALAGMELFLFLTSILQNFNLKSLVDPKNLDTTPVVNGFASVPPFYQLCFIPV
CYP2C9 inhib: human CYP2C9 inhibition; inhibition, % at 5 µM; actives 20% (n = 96,000); CYP2C9 Supersomes, luciferin-H conversion, luminescence;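 active = blocking of liver enzyme CYP2C9 beyond about 50% at 5 µM, limit read from the data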
* = called active by the depositor; nt = not tested or not shown.

SMILES | CYP2C19 inh | CYP2C19 activ | Cav3 T inh | CYP2C9 act | CYP2C9 inhib
CCOC(=O)c1nnn(CC(=O)Nc2cc(F)ccc2F)c1C(=O)OCC | 68.2* | 0.3 | 0.0384 | 0.6 | 43.6
Cc1ccc(-n2nnnc2SCn2nnc3ccccc3c2=O)cc1 | 18.5 | 0.8 | 0.732 | 1.4 | -42.2
Cc1nc(SCC(=O)N(C)Cc2ccco2)c2c(C)c(C)sc2n1 | 68.3* | 0.3 | -0.859 | 0.1 | 87.5*
CCOC(=O)c1c(NC(=O)CN(C)C)sc(C(=O)N(CC)CC)c1C | 29.9 | 0.7 | 0.758 | 0.6 | 38.1
N#Cc1c(NC(=O)CSc2ccccn2)oc(-c2ccccc2)c1-c1ccccc1 | -17.0 | 1.2 | -6.43* | 0.1 | 85.7*
CCc1ccc(N2CC(C(=O)Nc3cccnc3)CC2=O)cc1 (stereo not drawn) | 58.4* | 0.4 | nt | 0.3 | 74.3*
CNc1oc(-c2ccc(Cl)cc2)nc1P(=O)(c1ccccc1)c1ccccc1 | 21.7 | 0.8 | -0.796 | 0.4 | 63.7*
COc1ccc(N2CCN(c3oc(COc4ccccc4)nc3C#N)CC2)cc1 | nt | nt | -3.3 | nt | nt
CC1(C(=O)NC2CCCCCCC2)CCC(=O)N1Cc1cccs1 (stereo not drawn) | 71.3* | 0.3 | 0.345 | 1.3 | -28.2
COCC(C)NS(=O)(=O)c1ccc(NC(=O)C(Cc2ccccc2)NC(N)=O)cc1 (stereo not drawn) | 16.5 | 0.8 | -0.0703 | 0.7 | 34.7
COc1ccccc1NC(=O)c1sc2ncn(Cc3ccccc3C)c(=O)c2c1C | 34.4 | 0.7 | -0.0198 | 1.5 | -49.6
N#Cc1cc2c(nc1SCc1ccncc1)CCC2 | 100.0* | 0 | -0.288 | 0.1 | 86.9*
Cc1ccc(C)c(Cn2nnc3c(=O)[nH]c(C4CCCN(C(=O)CC(C)C)C4)nc32)c1 (stereo not drawn) | 60.9* | 0.4 | -0.943 | 0.2 | 78.6*
O=C(CSc1nnnn1-c1cccnc1)NCc1cccs1 | 17.1 | 0.8 | -0.813 | 0.9 | 13.0
COc1cc(OC)c(NC(=O)CCNS(=O)(=O)c2cc(Br)cnc2N)cc1Cl | 36.1 | 0.6 | nt | 0.1 | 94.4*
COc1ccc(C(=O)O)cc1S(=O)(=O)Nc1cccc(C)c1 | -12.8 | 1.1 | 0.0113 | 1.1 | -9.8
COCC(=O)Nc1ccc(C)c(Cl)c1 | 22.9 | 0.8 | -0.188 | 1.1 | -10.7
CCOC(=O)CCC(=O)N1CCOCCOCCN(C(=O)CCC(=O)OCC)CCOCCOCC1 | -2.4 | 1 | 0.825 | 1 | 1.9
CCOC(=O)c1ccc(NC(=O)COc2ccc(-n3cnnn3)cc2)cc1 | -8.3 | 1.1 | -0.364 | 1.1 | -9.3
CCOC(=O)c1c(NC(=O)c2ccccc2C)sc2c1CC(C)(C)OC2 | 46.9 | 0.5 | 0.113 | 0.2 | 77.1*
CCOC(=O)c1c(NC(=O)CSc2nnnn2-c2ccc(OC)cc2)sc(C)c1C | 23.7 | 0.8 | 0.886 | 0.7 | 32.2
CCCC(=O)N1c2ccccc2[C@@H](N(C(C)=O)c2ccccc2)C[C@H]1C | 50.8* | 0.5 | 0.0692 | 0.3 | 73.4*
O=C(NN1C(=O)c2ccccc2NC1c1ccccc1OCc1ccccc1)c1ccncc1 (stereo not drawn) | 49.3 | 0.5 | 0.0922 | 0.7 | 32.9
CSc1nnc(-c2ccccc2)n1N | -17.4 | 1.2 | -0.0362 | 1.1 | -9.8
Cc1nc(SCC(=O)Nc2ccc(C)c(F)c2)c2oc3ccccc3c2n1 | 79.4* | 0.2 | -0.384 | 0.1 | 93.0*
SMILES | CYP2C19 inh | CYP2C19 activ | Cav3 T inh | CYP2C9 act | CYP2C9 inhib
O=C(c1nc(-c2ccccc2)n(-c2ccccc2)n1)N1CCN(S(=O)(=O)c2ccccc2)CC1 | 11.7 | 0.9 | -3.48 | 0.3 | 65.7*
CN(C)c1ccc(C(c2nnnn2C(C)(C)C)N2CCc3ccccc3C2)cc1 (stereo not drawn) | 58.4* | 0.4 | 0.199 | 0.9 | 13.4
COc1ccc(S(=O)(=O)NCc2ccc3c(c2)OCO3)cc1C(=O)O | -10.8 | 1.1 | 0.956 | 1.4 | -43.9
NC(=O)c1ccsc1NC(=O)COC(=O)Cc1ccsc1 | 39.6 | 0.6 | 0.93 | 0.5 | 49.4
Cc1ccc(C(=O)OCC(=O)Nc2ccc3c(c2)OCO3)cc1S(=O)(=O)N1CCOCC1 | 40.2 | 0.6 | 0.677 | 0.5 | 50.6*
CCC(CC)c1nnc(NC(=O)C2COc3ccccc3O2)s1 (stereo not drawn) | nt | nt | -3.92* | nt | nt
O=C(CSc1nnc(-c2ccccc2Cl)o1)N1CCCCC1 | 17.6 | 0.8 | -4.18* | 1.2 | -17.9
CCOC(=O)N1CCN(c2ccc3nnnn3n2)CC1 | 56.1* | 0.4 | -0.173 | 1 | -1.7
COc1cc(C)c(Cl)cc1S(=O)(=O)N(C)C | 22.3 | 0.8 | 0.257 | 1.7 | -67.6
Cc1ccc(CN2CCN(C(=O)c3ccco3)CC2)cc1 | nt | nt | 0.833 | nt | nt
O=C(Cn1c(=O)n(Cc2ccco2)c(=O)c2c3c(sc21)CCCC3)Nc1ccccc1 | 71.8* | 0.3 | -4.24 | 0.2 | 79.8*
O=C(NC1CCS(=O)(=O)C1)c1ccc(-c2ccc(Br)cc2)o1 (stereo not drawn) | 22.2 | 0.8 | nt | 0.9 | 8.7
Cc1ccc(-n2c(C)cc(C(=O)COC(=O)C3=NNC(=O)CC3)c2C)cc1 | 61.5* | 0.4 | 0.364 | 0.5 | 52.4*
CCN(CC)c1ccc2c(c1)oc(=O)c1c(Cl)cc(=O)oc12 | -0.4 | 1 | -0.796 | 0.9 | 12.2
O=C(CCCN1C(=O)c2ccccc2C1=O)Nc1ccc(S(=O)(=O)N2CCCCC2)cc1 | 63.4* | 0.4 | -0.0177 | 0.1 | 94.2*
CCOc1ccc(-c2n[nH]c(C)c2Oc2ccc(OC)cc2)c(O)c1 | 99.8* | 0 | 0.236 | 0 | 99.3*
Cc1nn(C2CCCCC2)c(N)c1-c1ccccc1 | 38.6 | 0.6 | -3.37* | 0.8 | 23.6
C=CCN(Cc1cc(OC)ccc1OC)S(=O)(=O)N(C)C | 96.3* | 0 | -0.0172 | 0.4 | 63.7*
COc1ccc(NC(=O)CCN2CCC(C)CC2)cc1 | 7.7 | 0.9 | 0.97 | 0.9 | 6.7
CCOC(=O)Nc1ccc(OC)cc1S(=O)(=O)N1CCCCC1 | 62.8* | 0.4 | -0.0201 | 1.1 | -7.5
COc1ccc(C2c3c(oc4ccc(C)cc4c3=O)C(=O)N2c2cc(C)ccn2)cc1OC (stereo not drawn) | 7.8 | 0.9 | -1.83 | 0.4 | 63.5*
O=C(Nc1nc(-c2ccc(S(=O)(=O)N3CCOCC3)cc2)cs1)c1ccccc1 | 9.4 | 0.9 | nt | 0.5 | 47.5
CCOc1ccc(C(C)=O)cc1CSc1nnc(-c2cccs2)n1CC1CCCO1 (stereo not drawn) | 89.7* | 0.1 | -0.396 | 0.2 | 81.5*
Cc1ccc(-c2cc(C(=O)NCc3ccc4c(c3)OCO4)no2)cc1 | 7.9 | 0.9 | -0.238 | 0.7 | 27.0
CC1(C)Cc2c(C#N)c(N3CCN(C(=O)c4ccccc4)CC3)nc(-c3ccco3)c2CS1 | nt | nt | -2.56 | nt | nt
Cn1c2c(c(=O)n(C)c1=O)CN(Cc1ccc3c(c1)OCO3)CN2 | 1.5 | 1 | 0.142 | 1.1 | -9.3
O=S(=O)(Nc1nc2ccc(S(=O)(=O)N3CCCC3)cc2s1)c1ccc(F)cc1 | 1.5 | 1 | -2.95 | 0 | 100.3*
CCCCNC(=O)Cc1cc(=O)[nH]c(=O)[nH]1 | nt | nt | 0.222 | nt | nt

Screens (PubChem BioAssay)
